Compounds with a hit are over-represented: about 4.1% of the library has one in this group of screens.
ssDAF-12 act: activators of S. stercoralis DAF-12 nuclear receptor. HEK293 ssDAF-12/GRIP1 lit1-tk-luc reporter, luminescence; % of 3 µM dafachronic acid response. activation, % at 6.8 µM. actives 1% (n = 370,000). AID 652126;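 active = activation above the mean over all tested compounds plus 3 SD, cut at about 0.9% in these data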;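 note: 0% = DMSO-only wells and 100% = 3 µM delta7-dafachronic acid wells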
hcDAF-12 act: activators of H. contortus DAF-12 nuclear receptor. HEK293 hcDAF-12 lit1-tk-luc reporter, luminescence; 0% DMSO, 100% Δ7-dafachronic acid. activation, % at 6.8 µM. actives 1.4% (n = 370,000);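 active = activation above the mean of all tested compounds plus 3 SD, cut at about 5.5% in these data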;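 note: 100% = response to 3 µM Δ7-dafachronic acid high control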
hgDAF-12 ag: activates the H. glycines DAF-12 receptor ligand-binding domain; HEK293 GAL4-hgDAF12 UAS-luciferase reporter, agonist luminescence; normalized to butyrate control; AID 687014; actives 1.8% (n = 370,000); activation, % at 6.8 µM;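 active = activation above a cutoff set at the mean of all screened compounds plus 3 SD, cut at about 10% in these data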;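 note: 0% = DMSO wells and 100% = sodium butyrate wells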
DAX1 inh-1: inhibitors of human orphan nuclear receptor DAX1 (NR0B1); HEK293 Gal4-DAX1 luciferase reporter, luminescence; inhibition, % at 6.75 µM; actives 0.99% (n = 340,000); AID 504766;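 active = inhibition above the mean over all tested compounds plus 3 SD, cut at about 4.2% in these data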;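 note: 0% = DAX1-transfected cells with DMSO and 100% = empty-vector control cells with DMSO; inhibition shows as a rise in luminescence from relieved DAX1 repression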
Target sequence (P51843 207-470 limits assumed): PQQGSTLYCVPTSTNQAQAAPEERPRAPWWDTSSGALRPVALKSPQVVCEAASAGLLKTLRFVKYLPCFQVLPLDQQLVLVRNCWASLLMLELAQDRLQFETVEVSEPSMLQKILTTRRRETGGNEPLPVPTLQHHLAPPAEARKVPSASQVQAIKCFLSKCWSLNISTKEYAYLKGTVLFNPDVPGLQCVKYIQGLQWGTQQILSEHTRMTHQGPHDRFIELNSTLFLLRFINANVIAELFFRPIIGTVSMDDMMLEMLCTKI
DAX1 inh-2: blocks DAX1 repression of SF-1 activated StAR promoter | HEK293T StAR-luciferase reporter, SF-1/DAX-1 repression relief | inhibition, % at 6.8 µM | actives 1.1% (n = 370,000) | AID 652010;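 active = inhibition above the mean over all tested compounds plus 3 SD, cut at about 3.6% in these data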;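 note: 0% = DAX-1 cells with DMSO and 100% = cells lacking DAX-1 with DMSO; higher inhibition means more luminescence from relief of DAX-1 repression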
* hit, by the source's call; x = not tested or not shown.

SMILES | ssDAF-12 act | hcDAF-12 act | hgDAF-12 ag | DAX1 inh-1 | DAX1 inh-2
O=C(CSc1nc2ccccc2c(=O)[nH]1)Nc1ccc(C(=O)O)cc1 | -1.3 | -0.5 | 0.7 | 1.1 | 0.6
O=C(Nc1ccc(-c2nc3ccccc3o2)cc1)c1ccc2c(c1)OCO2 | -1.5 | -0.4 | -2.5 | -0.4 | -0.1
O=C(c1ccc(Cl)cc1)N1CCC(Oc2cccnc2)CC1 | -1.5 | 0.0 | 3.0 | x | -0.2
CCOc1ccc(C2Oc3nc(SC)nnc3-c3ccccc3N2C(C)=O)cc1OC (stereo unspecified) | -0.7 | -1.8 | -0.8 | 6.0* | 0.0
CCCc1nc2ccc(C(=O)OC)cn2c1Cc1ccccc1OC | 0.0 | -0.2 | 1.2 | x | 4.2*
Cc1cccc(C(=O)N2CCN(c3ccc(N4CCOCC4)nn3)CC2)c1 | 2.2* | -0.2 | -2.3 | 4.4* | -0.6
COC(=O)[C@]12C[C@H](CC(=O)NCCCCc3ccccc3)C(=O)N(CCc3ccc(OC)c(OC)c3)C1=C[C@H](COCc1ccccc1)O[C@@H]2C | -1.7 | -1.0 | -1.8 | x | -0.5
Cc1ccc(S(=O)(=O)Nc2ccc(-c3nnc(SCc4ccccc4Cl)o3)cc2)cc1 | -0.9 | -0.9 | -0.4 | 0.0 | -0.5
Cc1cc2c(cc1C)CN(c1ccccc1)C2 | 0.1 | 5.2 | 12.5* | 3.4 | 2.2
O=C(CSc1nc2ccc(Cl)cc2[nH]1)c1cccs1 | 1.0* | 5.3 | 4.5 | 1.0 | 1.2
COc1cccc(CN(CC(=O)NCc2ccccc2)C(=O)c2csnn2)c1 | -0.5 | 0.8 | 0.1 | 0.5 | -0.5
CSCc1ccc(C(=O)NCc2ccc(C)cc2)cc1 | -0.9 | 3.9 | -1.7 | -0.7 | 0.9
Cc1cc(-c2n[nH]c(=S)n2N=Cc2cccc(OCc3ccccc3)c2)n[nH]1 | -1.3 | 0.0 | 2.9 | x | 1.9
O=C(NC1CCCC1)C1C(c2ccc(C(F)(F)F)cc2)=Nc2ccccc2N1C(=O)c1ccco1 (stereo unspecified) | 0.2 | 5.6* | 5.7 | x | 1.4
COc1c(Cl)cnn(-c2cccc(C)c2)c1=O | -0.5 | -0.6 | 0.3 | 1.4 | 0.1
Cc1ccc2nc(SCC(=O)c3cc(C)n(C)c3C)[nH]c2c1 | -0.4 | -1.0 | -0.2 | 0.5 | -0.3
N#Cc1ccccc1NC(=S)NC(=O)c1cccs1 | 0.9 | 6.0* | 10.4 | 1.8 | 3.5
COc1ccc(OC)c2sc(N3CCCCC3)nc12 | -0.9 | 0.4 | 10.6* | 1.1 | -0.7
CCC(=O)Nc1nc2ccc(S(C)(=O)=O)cc2s1 | -0.8 | -2.7 | 7.8 | 1.2 | -1.3
O=C(NC1CC1)c1ccc(F)cc1Cl | 1.0* | -1.4 | 0.1 | 0.7 | 0.3
O=S(=O)(NCc1ccc(Cl)cc1)c1ccc(Br)cc1C1CC[C@@H](O)C1 (stereo partly specified) | -0.8 | 0.5 | -0.6 | x | 0.5
c1ccc(COc2ccc3nocc3c2)cc1 | -0.7 | 4.1 | 10.7* | 3.6 | 0.7
COc1ccc(OC)c(-c2nc(C(=O)NCCCN3CCOCC3)cc3c2[nH]c2ccccc23)c1 | 1.0* | 3.8 | -1.6 | 3.5 | 0.9
O=C(NCc1cccs1)c1noc2c1CCCCC2 | -1.2 | -0.2 | 10.5* | 1.1 | 0.9
Cc1nc(-c2ccccc2)cs1 | -0.8 | -0.6 | 0.1 | 0.0 | 0.3
SMILES | ssDAF-12 act | hcDAF-12 act | hgDAF-12 ag | DAX1 inh-1 | DAX1 inh-2
COc1ccc(C2=Nc3ccccc3N(C(=O)c3cccnc3)C2C(=O)NC2CCCC2)cc1 (stereo unspecified) | -0.2 | -0.6 | 6.1 | x | 1.0
Nc1nc(CSC(=S)N2CCOCC2)nc(Nc2ccccc2)n1 | -1.2 | 6.1* | 1.4 | 5.0* | 1.1
COc1cc(Nc2cc(C)nc3ncnn23)cc(OC)c1OC | -0.5 | 0.8 | 0.1 | 5.5* | -0.2
O=C(N=C1c2ccccc2CN1c1cccc(Cl)c1)c1cccnc1 | -0.1 | 3.5 | 10.8* | -0.7 | 0.6
CCOc1cc(S(=O)(=O)NCCc2ccc(OC)c(OC)c2)c(OCC)cc1-n1cnnn1 | -1.6 | -2.3 | -1.5 | -1.1 | -0.3
Cc1cccc(OCC(=O)Nc2ccc(C(=O)Nc3ccccc3C(=O)O)cc2)c1 | -0.4 | -0.1 | -5.1 | -0.6 | 1.1
